Giardia FBPA inh-1: blocks Giardia fructose-bisphosphate aldolase activity | A8B2U2 | purified Giardia FBPA | Potency, µM (top dose mostly 59.6 µM), for the others: at the highest dose activity, negative = inhibition, usual class: inhibitors | 290,000 tested, 0.71% active | AID 2451; also: nearly all actives have a fitted effect of over 55% in size
Target sequence (A8B2U2 whole entry, looked up): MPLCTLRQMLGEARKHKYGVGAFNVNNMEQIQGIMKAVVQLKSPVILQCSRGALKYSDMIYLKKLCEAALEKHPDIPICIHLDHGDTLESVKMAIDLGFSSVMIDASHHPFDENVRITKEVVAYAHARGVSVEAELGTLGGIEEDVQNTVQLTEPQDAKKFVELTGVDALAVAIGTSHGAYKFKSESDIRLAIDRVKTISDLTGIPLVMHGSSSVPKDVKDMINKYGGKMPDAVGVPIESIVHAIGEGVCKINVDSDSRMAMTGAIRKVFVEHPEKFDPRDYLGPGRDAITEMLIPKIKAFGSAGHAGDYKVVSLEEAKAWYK
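40 nM FBPA preincubated 10 min at RT with compound (up to 57.5 uM final), then substrate plus GAPDH/TPI/NAD/arsenate coupling and diaphorase/resazurin added. Fluorescence read after 20 min at RT, 525/598 nm.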
RE007 growth inh: less growth of the S. pombe RE007 Vpr strain; Potency, µM (top dose mostly 92.2 µM), without a hit: at the top dose activity change, negative = less growth, most hits filed as inhibitors; S. pombe RE007 Vpr strain, BacTiter-Glo ATP luminescence, 24 h; 360,000 tested, 0.21% active; AID 651644; active = well fitted falling curve with a large enough effect; inconclusive = small, poorly fitted or top-dose-only effect; inactive = no such curve, though single readings can be large or run the other way; also: nearly all actives have a fitted effect of over 50% in size
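Fission yeast RE007 carrying one integrated HIV-1 vpr copy, seeded at OD 0.01 in PMG+AL medium with 23 nL pinned compound. Grown 24 h at 30 degrees; viability read by BacTiter-Glo luminescence after 5 min.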
LmPK inhibitor: LmPK (Leishmania mexicana) enzyme inhibition. Q27686. purified LmPK, Kinase-Glo ATP luminescence, 1 h. Potency, µM (doses to about 57.5 µM), for the others: at the highest dose activity change, negative = inhibition, usual class: inhibitors. 290,000 tested, 0.37% active. AID 1721
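Purified LmPK (0.1 nM) converted ADP (0.1 mM) to ATP with PEP (0.5 mM) in imidazole buffer pH 7.2 with KCl and MgCl2, 1 h at room temperature. ATP was read by Kinase-Glo luminescence; data normalized to uninhibited and no-enzyme controls.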
Tb PYK inh: blocks Trypanosoma brucei pyruvate kinase. TbPYK enzyme, Kinase-Glo Plus ATP luminescence, 45 min. Potency, µM (highest dose often 76.8 µM), for inactives: at the highest dose activity, negative = inhibition, actives largely listed as inhibitors. 410,000 tested, 0.12% active. AID 624173; also: nearly all actives have a fitted effect of over 50% in size
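Assay buffer: 50 mM TEA pH 7.2, 100 mM KCl, 10 mM MgCl2, 0.05% BSA, 0.01% Tween-20. Pyruvate kinase from T. brucei plus substrate met compound, then ADP (130 uM final). Luminescence was read post 45 min RT.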
Giardia growth: blocks growth of Giardia lamblia trophozoites; shares compounds with Giardia FBPA inh-1; Giardia lamblia trophozoite growth inhibition; Potency, µM (titrated, usually from 57.5 µM), for the others: at the top dose activity change, negative = inhibition, hits mostly inhibitors; 1,500 tested, 5% active;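 also: trophozoites exposed to compound for 48 h at 37 °C; nearly all actives have a fitted effect of over 70% in size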
Mammal cell tox: counter-screen for Giardia aldolase inhibitors: mammalian cell toxicity | shares compounds with Giardia FBPA inh-1 | mammalian cell viability counter-screen, qHTS | Potency, µM (top dose mostly 57.5 µM), without a hit: at the top dose viability change, negative = toxicity, usual class: inhibitors | 1,500 tested, 4% active | AID 2786;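 also: Chinese hamster ovary cells used as mammalian cytotoxicity surrogate; viability measured as cellular ATP by luminescence; compound exposure lasted 48 h before reading; nearly all actives have a fitted effect of over 60% in size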
Giardia FBPA inh-2: confirmation of Giardia fructose-bisphosphate aldolase inhibitors. 1,500 tested, 5% active. purified Giardia aldolase enzyme activity, qHTS. Potency, µM (series often up to 57.5 µM), without a hit: top-dose activity change, negative = inhibition, hits mostly inhibitors. shares compounds with Giardia FBPA inh-1; also: nearly all actives have a fitted effect of over 45% in size
Rabbit aldolase: selectivity test for Giardia aldolase inhibitors: rabbit aldolase | shares compounds with Giardia FBPA inh-1 | Rabbit muscle FBPA enzyme inhibition, selectivity counter-screen | Potency, µM (highest dose often 57.5 µM), inactives show at the highest dose activity, negative = inhibition, hits mostly inhibitors | 1,500 tested, 4% active; also: nearly all actives have a fitted effect of over 60% in size
Target sequence (P00883 whole entry, looked up): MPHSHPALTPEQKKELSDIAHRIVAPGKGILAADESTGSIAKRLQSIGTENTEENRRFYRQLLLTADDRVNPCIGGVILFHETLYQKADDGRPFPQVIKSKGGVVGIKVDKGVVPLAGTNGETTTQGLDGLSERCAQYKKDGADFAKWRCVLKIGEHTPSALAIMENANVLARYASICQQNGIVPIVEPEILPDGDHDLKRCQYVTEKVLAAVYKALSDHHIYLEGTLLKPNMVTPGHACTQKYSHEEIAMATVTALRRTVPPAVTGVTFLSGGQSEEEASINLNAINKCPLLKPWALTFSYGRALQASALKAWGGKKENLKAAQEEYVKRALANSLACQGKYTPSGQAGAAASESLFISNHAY
GAPDH counter: GAPDH inhibition flagged for Giardia aldolase hits | shares compounds with Giardia FBPA inh-1 | GAPDH coupling enzyme counterscreen, biochemical, qHTS | Potency, µM (series often up to 57.5 µM), without a hit: at the top dose activity change, negative = inhibition, most hits filed as inhibitors | 1,500 tested, 6% active | AID 2795; also: nearly all actives have a fitted effect of over 55% in size
An asterisk follows results filed as active; ? = inconclusive; . = not tested or not shown; ! = a repeat was not active; [ ] = remark or other dose. This is a sample that favours compounds with a hit; in the whole collection about 0.95% have one here. Unless noted, calls follow the shape of the dose curve; as a rule, active = well fitted curve in the direction sought with a large enough effect; inconclusive = small, poorly fitted or top-dose-only effect, or another doubt; inactive = no such curve, though single readings can be large; an effect the other way counts as inactive or inconclusive. % is scaled to controls: 0 for no effect and ±100 for the full control effect; potency is read from the fitted curve at half-maximal effect.

SMILES	Giardia FBPA inh-1	RE007 growth inh	LmPK inhibitor	Tb PYK inh	Giardia growth	Mammal cell tox	Giardia FBPA inh-2	Rabbit aldolase	GAPDH counter
CCOc1ccccc1NC(=O)CCS(=O)(=O)c1cccs1	-12%	3%	6%	-8%	.	.	.	.	.
CCN(CC(=O)Nc1cccc(OC)c1)CC(=O)Nc1ccc(C)cc1Cl	16µM*	20%	-3%	4%	17%[10.4 µM]	-4%	0%	-1%	7%
O=S(=O)(Nc1ncccn1)c1ccccc1	?	-10%	3%	-22%	.	.	.	.	.
Cc1ccc(/C=N/Nc2nc(C)cc(C)n2)cc1	?	19%	-1%	6%	.	.	.	.	.
COc1ccc(C2CC(=O)N3CN(c4ccccc4F)CSC3=C2C#N)cc1OC (stereo unspecified)	2.8µM*	-2%	6%	3.2µM*	?	5%	?	32µM*	?
CC(C)([CH2][Sn]([CH2]C(C)(C)c1ccccc1)([CH2]C(C)(C)c1ccccc1)[O][Sn]([CH2]C(C)(C)c1ccccc1)([CH2]C(C)(C)c1ccccc1)[CH2]C(C)(C)c1ccccc1)c1ccccc1	3%	.	.	.	.	.	.	.	.
CCOC(=O)c1ccc(N/C=C/C(=O)c2ccccc2)cc1	?	0%	2%	-15%	.	.	.	.	.
O=S(Cc1ccccc1)Cc1ccccc1	.	1%	.	1%	.	.	.	.	.
Nc1nnnn1CC(=O)N/N=C/c1cccs1	0%	6%	-5%	-1%	.	.	.	.	.
CCCc1cnc2c(c1SCC(=O)Nc1ccc([N+](=O)[O-])cc1)c(=O)n(C)c(=O)n2C	.	.	.	-28%	.	.	.	.	.
Cc1cc(C)nc(SCC(=O)c2ccc(O)c(O)c2)n1	11µM*	-1%	7%	-6%	-25%	9%	-21%	-16%	-12%
Cc1ccc(-c2cc(C(=O)Nc3ccccc3C)c3ccccc3n2)o1	-25%	-17%	-9%	-19%	.	.	.	.	.
O=c1c(-c2cccs2)nc2cnc(N3CCNCC3)nc2n1C1CC1	0%	.	.	.	.	.	.	.	.
Cc1nc(N)sc1-c1csc(Nc2cccc(C(=O)O)c2)n1	18µM*	11%	-2%	-18%	-23%	6%	?	32µM*	32µM*
CCc1cc(-c2n[nH]c(=S)n2N)n(C)n1	10µM*	12%	-3%	-11%	?	0%	1%	1%	8%
O=c1cc(CN2CCN(Cc3ccccc3)CC2)c2ccc(O)c(O)c2o1	18µM*	3%	-2%	6%	-28%	-28%	?	?	-24%
COc1ccc(N2Cc3cccc(C(=O)Nc4ccc(F)cc4)c3C2=O)cc1	.	.	.	-2%	.	.	.	.	.
O=C1NCCCC2c3c(cc(Br)c(O)c3Br)OC12N1CCOCC1 (stereo unspecified)	-5%	-27%	-3%	-5%	.	.	.	.	.
COc1ccc(-c2nc(-c3ccncc3)no2)cc1	11%	4%	-9%	0%	.	.	.	.	.
COc1ccc(C(=O)NNC2=NS(=O)(=O)c3ccccc32)cc1OC	-26%	11%	1%	3%	.	.	.	.	.
CCc1ccc(NS(=O)(=O)c2cccc3nsnc23)cc1	5%	-13%	9%	0%	.	.	.	.	.
CCCCCCCc1cc2ccccc2c(=O)o1	-1%	.	.	.	.	.	.	.	.
COc1cccc(N2CCN(Cc3ccco3)CC2)c1	25µM*	-21%	-5%	23%	?	-11%	-5%	3%	9%
COC/C=C/C1=CC2=CC(=O)C(C)(OC(=O)c3cnc4ccccc4n3)C(=O)C2=CN1CCOC (stereo unspecified)	?	-13%	-8%[11.5 µM]	-4%	.	.	.	.	.
COc1ccc(C(=O)/C(Br)=C/C(=O)O)cc1	.	.	.	1%	.	.	.	.	.
SMILES	Giardia FBPA inh-1	RE007 growth inh	LmPK inhibitor	Tb PYK inh	Giardia growth	Mammal cell tox	Giardia FBPA inh-2	Rabbit aldolase	GAPDH counter
COc1cc(CN2CCC(C(=O)NCC(C)(C)CN(C)C)CC2)ccc1OCc1ccccc1	22µM*	-10%	-7%	12%	?	-20%	9%	6%	11%
NCc1c(O)ccc2ccccc12	-10%	.	6%	.	-2%[38.3 µM]	-9%	1.6µM*	?	?
COc1ccc(/C=N/NC2=NS(=O)(=O)c3ccccc32)cc1OC	10µM*	3%	7%	-3%	11%[10.4 µM]	27%	13%	12%	-7%
Cc1nnc(NC(=O)c2ccc(S(=O)(=O)N3CCc4ccccc4C3)cc2)o1	18µM*	18%	6%	5%	?	1%	-7%	7%	6%
CSCC[C@H](NC(=O)[C@H](CO)NC(=O)[C@H](Cc1ccc(O)cc1)NC(=O)[C@@H](N)CO)C(=O)N[C@@H](CCC(=O)O)C(=O)N[C@@H](Cc1cnc[nH]1)C(=O)N[C@@H](Cc1ccccc1)C(=O)N[C@@H](CCCNC(=N)N)C(=O)N[C@@H](Cc1c[nH]c2ccccc12)C(=O)NCC(=O)N[C@@H](CCCCN)C(=O)N1CCC[C@H]1C(=O)N[C@H](C(=O)NCC(=O)N[C@@H](CCCCN)C(=O)N[C@@H](CCCCN)C(=O)N[C@@H](CCCNC(=N)N)C(=O)N[C@@H](CCCNC(=N)N)C(=O)N1CCC[C@H]1C(=O)N[C@H](C(=O)N[C@@H](CCCCN)C(=O)N[C@H](C(=O)N[C@@H](Cc1ccc(O)cc1)C(=O)N1CCC[C@H]1C(=O)N[C@@H](CC(N)=O)C(=O)NCC(=O)N[C@@H](C)C(=O)N[C@@H](CCC(=O)O)C(=O)N[C@@H](CC(=O)O)C(=O)N[C@@H](CCC(=O)O)C(=O)N[C@@H](CO)C(=O)N[C@@H](C)C(=O)N[C@@H](CCC(=O)O)C(=O)N[C@@H](C)C(=O)N[C@@H](Cc1ccccc1)C(=O)N1CCC[C@H]1C(=O)N[C@@H](CC(C)C)C(=O)N[C@@H](CCC(=O)O)C(=O)N[C@@H](Cc1ccccc1)C(=O)O)C(C)C)C(C)C)C(C)C	5%	.	.	.	.	.	.	.	.
COc1cccc(N2CCN(CC(=O)Nc3ccccc3C(=O)NCCc3ccccc3)CC2)c1	.	?	.	-2%	.	.	.	.	.
Cc1ccc(-c2onc(C)c2C)cc1S(=O)(=O)NCc1cccs1	.	.	.	4%	.	.	.	.	.
COc1ccc(CN2CCNCC2)c(OC)c1OC	22µM*!	-5%[18.4 µM]	0%	-12%	-4%[10.4 µM]	4%	-1%	1%	19%
COc1cc2c(cc1OC)n(CC(=O)c1ccc(C)cc1C)c(=O)n1nc(CCn3nc(C)cc3C)nc21	.	.	.	-8%	.	.	.	.	.
CCOc1ccc(/C(CCC(=O)O)=N/NC(=S)NC(C)C)cc1	16µM*	10%	1%	-12%	-16%	18%	4%	15%	10%
[N-]=C=C1C(=O)NC(=O)C([n+]2ccc(-c3ccncc3)cc2)C1c1ccccc1C(F)(F)F (stereo unspecified)	14µM*	-1%	-1%	-19%	9%[38.3 µM]	?	?	?	6.5µM*
NC(=O)c1ccc(/C=N/O)nc1	18µM*	-2%	2%	-7%	?	3%	3%	6%	2%
O=c1[nH][nH]c(=S)n1-c1ccccc1C(F)(F)F	18µM*	.	-9%	.	?	12%	-8%	-3%	-5%
O=[N+]([O-])c1ccccc1S(=O)(=O)N1CCN(Cc2ccsc2)CC1	20µM*	-19%	-1%	-9%	-17%	0%	-4%	-1%	3%

Screening data as filed in PubChem BioAssay.
